Counter-ions that a name gives are not always drawn.
Tested on: Drosophila S2 cl14 SmoIP sensor cells
Assay: normalized SmoIP GFP fluorescence (untreated unstimulated = 0%, untreated Hh-stimulated = 100%); higher = more Smo activation sensor fluorescence
Details: compound concentration: 2 uM, 24 h
[1] = stimulation: Hh conditioned medium (+Hh)
[2] = stimulation: mock conditioned medium (-Hh)
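Further: flow cytometry read-out as median GFP intensity of gated cells, compounds added 30 min before Hh-conditioned or mock medium, mock-treated cells serving as unstimulated baseline.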

Row | SMILES | normalized SmoIP GFP fluorescence [1] | normalized SmoIP GFP fluorescence [2]
1 | CCN(CC)C(=O)/C(C#N)=C/c1cc(O)c(O)c([N+](=O)[O-])c1 [entacapone] | 106% | -3.05%
2 | CCCCOc1ccc(C(=O)Nc2ccc(F)cc2F)cc1 | 99.9% | -2.08%
3 | O=C(O)C(O)Cc1ccc(O)c(O)c1 (stereo not given) [Sodium-Danshensu] | 93.6% | -2.82%
4 | CNC[C@H](O)c1cccc(O)c1 [Phenylephrine-hydrochloride] | 108% | -14.9%
5 | Cc1ccccc1-n1c(Cn2nc(-c3cccc(O)c3)c3c(N)ncnc32)nc2cccc(C)c2c1=O | 101% | -5.98%
6 | CC1(C)CC(=O)c2c(C(F)(F)F)nn(-c3ccc(C(N)=O)c(N[C@H]4CC[C@H](OC(=O)CN)CC4)c3)c2C1 | 233% | 83.8%
7 | Cn1cc(-c2ccc3c(c2)CCN3C(=O)Cc2cccc(C(F)(F)F)c2)c2c(N)ncnc21 | 131% | 39.3%
8 | CNC(=O)c1cc(COc2nnc(Nc3ccc(Cl)cc3)c3ccoc23)ccn1 [Telatinib-BAY-57-9352] | 104% | -14.3%
9 | Cc1cccc(C)c1OCC(=O)N[C@@H](Cc1ccccc1)[C@@H](O)C[C@H](Cc1ccccc1)NC(=O)[C@H](C(C)C)N1CCCNC1=O [Lopinavir] | 117% | 6.52%
10 | O=C(/C=C\n1cnc(-c2cc(C(F)(F)F)cc(C(F)(F)F)c2)n1)N1CC(F)(F)C1 | 118% | -0.264%
11 | CCCCOc1c(C(=O)c2c(F)cc(C)cc2F)c[nH]c2nncc1-2 | 138% | -11.7%
12 | Cn1c(=O)c2[nH]cnc2n(C)c1=O [Aminophylline(Truphylline)] | 98.8% | -6.51%
13 | CC(C)CC(=O)Nc1n[nH]c2c1CN(C(=O)C1CCN(C)CC1)C2(C)C | 41.2% | 20.1%
14 | c1cncc(CN2CCC(n3ncc4c(N5CCOCC5)nc(-c5ccc6[nH]ccc6c5)nc43)CC2)c1 | 104% | -4.53%
15 | CC(C)c1cnn2c(NCc3ccccc3)cc(NCCCCCCN)nc12 | 105% | 10.7%
16 | O=C(Nc1ccncc1)c1cc([N+](=O)[O-])ccc1Cl | 114% | -2.82%
17 | Nc1cc(C(F)(F)F)c(-c2cc(N3CCOCC3)nc(N3CCOCC3)n2)cn1 | 68% | -8.9%
18 | Cc1cccc(-c2nn3c(c2-c2ccnc4ccc(C(N)=O)cc24)CCC3)n1 | 110% | -15.4%
19 | Nc1nc(N)c2nc(-c3cccc(O)c3)cnc2n1 | 108% | -4.7%
20 | Cc1nn(-c2ccccc2)c(C)c1C=NN1CCN(Cc2ccccc2)CC1 [sant-1] | 103% | -2.59%

From the supplement of paper PMC5662767
